# Data taken from PubChem BioAssay (Tox21).
# A number with no mark means an inactive call. Inconclusive results are not listed. Entries that show only a call come without a potency. The source made the active and inactive calls. Unless noted, calls follow the shape of the full dose curve.
# Legend:
# [1] = qHTS assay to identify small molecule agonists of the sonic hedgehog signaling (Shh) pathway (AID 1259368); also: nearly all actives have a fitted effect of over 15% in size; also: potency is read from the fitted curve at half-maximal effect
# In short: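 NIH/3T3-derived 3T3Gli1-Luc cells with stably integrated Gli1-driven firefly luciferase, 2,000 cells/well, compounds added after 4 hr. Incubated 24 hr at 37C, 5% CO2; luminescence read after 30 min with luciferase reagent at room temperature.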
# [2] = qHTS assay to identify small molecule antagonists of the sonic hedgehog signaling (Shh) pathway (AID 1259369); also: nearly all actives have a fitted effect of over 45% in size; also: potency is read from the fitted curve at half-maximal effect
# In short: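 NIH/3T3-derived Gli1-Luc reporter cells plated 4 h, dosed with compound, then stimulated with conditioned medium for 24 h at 37 C. Firefly luciferase luminescence read after 30 min with detection reagent at room temperature.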
# [3] = target: Estrogen receptor beta (Homo sapiens) (UniProt Q92731); test: qHTS assay to identify small molecule agonists of the estrogen receptor beta (ER-beta) signaling pathway (AID 1259377; active = well fitted activation curve with a large enough effect in the signal ratio in the repeat runs, not every such curve was filed as active; the % refers to the signal ratio; also: potency is read from the fitted curve at half-maximal effect)
# In short: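 Agonist mode cell assay in GripTite HEK293T cells expressing an ER-beta fusion that drives beta-lactamase from an Upstream Activator Sequence; 16 hr compound exposure at 37C, then 2 h LiveBLAzer B/G FRET substrate at room temperature, fluorescence read-out.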
# [4] = target: Estrogen receptor beta (Homo sapiens) (UniProt Q92731); test: qHTS assay to identify small molecule antagonists of the estrogen receptor beta (ER-beta) signaling pathway (AID 1259378; active = well fitted inhibition curve with a large enough effect in the signal ratio in the repeat runs, not every such curve was filed as active; the % refers to the signal ratio)
# In short: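 ER-beta-UAS-bla HEK293T cells in 2% charcoal-stripped FBS medium treated with compound plus 1nM final 17-beta-estradiol for 16 hr at 37C. Beta-lactamase reporter read by FRET substrate fluorescence after 2 hours at room temperature.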
# [5] = qHTS assay to identify small molecule agonists of the androgen receptor (AR) signaling pathway in the presence of an antagonist - cell viability counter screen (AID 1259379; active = well fitted curve in the direction sought with a large enough effect in the repeat runs; an effect the other way counts as inactive or inconclusive; also: nearly all actives have a fitted effect of over 25% in size; also: potency is read from the fitted curve at half-maximal effect)
# In short: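 MDA-kb2 cells (MMTV-luciferase, AR/GR), 3,000/well, 5 h attachment, then 3.0 µM nilutamide (final) and compounds at 15 concentrations. Viability by CellTiter-Fluor fluorescence after 16 h at 37 °C, 0% CO2, in the reporter wells.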
# [6] = qHTS assay to identify small molecule antagonists of the estrogen receptor beta (ER-beta) signaling pathway - cell viability counter screen (AID 1259382; active = well fitted curve in the direction sought with a large enough effect in the repeat runs; an effect the other way counts as inactive or inconclusive; also: series mostly up to about 92 µM; nearly all actives have a fitted effect of over 55% in size)
# In short: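 ER-beta-UAS-bla HEK293T cells in 2% charcoal-stripped FBS medium, treated with compound plus 1 nM 17-beta-estradiol for 16 h at 37C. Viability read by CellTiter-Glo luminescence after 30 min at room temperature in the same wells.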
# [7] = target: Estrogen receptor (Homo sapiens) (UniProt P03372); test: qHTS assay to identify small molecule agonists of the estrogen receptor alpha (ER-alpha) signaling pathway in the presence of an antagonist (AID 1259383); also: top concentration of the series differs between compounds; nearly all actives have a fitted effect of over 15% in size
# In short: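 VM7Luc4E2 cells express endogenous full-length ER-alpha with an ERE-luciferase reporter and were hormone-deprived for 5 days. Compounds at 15 concentrations were added with 10.0nM ICI-182,780 for 22hr at 37C. Luminescence was read with ONE-Glo.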
# [8] = qHTS assay to identify small molecule agonists or antagonists of the thyroid stimulating hormone receptor (TSHR) signaling pathway - wild type cell line counter screen (AID 1259384)
# In short: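 Wild-type Hek293 cells, 800/well, 18 h at 37C, then compound with Ro20-1724 for 30 min RT. cAMP by HTRF (cAMP-d2/anti-cAMP cryptate), 1 h RT, fluorescence read. 15 concentrations, triplicates.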
# [9] = qHTS assay to identify small molecule agonists of the estrogen receptor beta (ER-beta) signaling pathway - cell viability counter screen (AID 1259380; active = well fitted curve in the direction sought with a large enough effect in the repeat runs; an effect the other way counts as inactive or inconclusive; also: nearly all actives have a fitted effect of over 30% in size)
# In short: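 ER-beta-UAS-bla HEK293T cells in medium with 2% charcoal-stripped FBS, pre-incubated 6 hr, then treated 16 hr at 37C. Cytotoxicity read in the same wells by CellTiter-Glo luminescence after 30 min at room temperature.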
# [10] = target: Androgen receptor (Homo sapiens) (UniProt P10275); test: qHTS assay to identify small molecule agonists of the androgen receptor (AR) signaling pathway in the presence of an antagonist (AID 1259381); also: nearly all actives have a fitted effect of over 15% in size; also: potency is read from the fitted curve at half-maximal effect
# In short: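 MDA-kb2 cells carrying MMTV-luciferase (AR/GR responsive), 3,000 cells/well, co-treated with 3.0 uM nilutamide final. Compounds at 15 concentrations, 16 hr at 37C without CO2. Luciferase luminescence read after 30 min with ONE-Glo.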
# Chain of Androgen receptor (Homo sapiens) (P10275 whole entry, looked up): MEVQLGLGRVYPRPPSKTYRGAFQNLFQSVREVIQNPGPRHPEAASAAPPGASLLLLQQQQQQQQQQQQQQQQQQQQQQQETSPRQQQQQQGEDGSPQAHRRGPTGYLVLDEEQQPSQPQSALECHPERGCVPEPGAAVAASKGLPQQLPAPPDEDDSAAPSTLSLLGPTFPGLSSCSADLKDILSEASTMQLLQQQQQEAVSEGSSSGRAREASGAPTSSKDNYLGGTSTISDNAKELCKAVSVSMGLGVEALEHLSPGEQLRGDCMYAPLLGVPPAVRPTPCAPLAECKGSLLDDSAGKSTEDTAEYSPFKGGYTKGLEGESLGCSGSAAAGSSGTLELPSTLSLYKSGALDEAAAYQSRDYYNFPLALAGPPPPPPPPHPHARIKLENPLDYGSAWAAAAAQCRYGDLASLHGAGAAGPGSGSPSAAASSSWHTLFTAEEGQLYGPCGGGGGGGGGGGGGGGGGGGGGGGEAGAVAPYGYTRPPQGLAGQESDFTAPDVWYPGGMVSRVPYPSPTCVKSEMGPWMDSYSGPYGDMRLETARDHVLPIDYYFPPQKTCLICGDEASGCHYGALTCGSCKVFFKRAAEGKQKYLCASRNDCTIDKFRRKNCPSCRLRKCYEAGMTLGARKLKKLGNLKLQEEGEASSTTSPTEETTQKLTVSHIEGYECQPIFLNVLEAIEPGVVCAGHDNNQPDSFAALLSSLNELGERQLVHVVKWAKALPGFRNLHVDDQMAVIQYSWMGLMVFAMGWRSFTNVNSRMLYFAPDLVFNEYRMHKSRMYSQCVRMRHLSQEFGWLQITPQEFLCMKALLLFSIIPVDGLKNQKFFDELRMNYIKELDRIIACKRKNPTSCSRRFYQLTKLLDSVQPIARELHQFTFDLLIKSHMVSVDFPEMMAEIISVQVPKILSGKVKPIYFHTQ
# Chain of Estrogen receptor beta (Homo sapiens) (Q92731 whole entry, looked up, the tested form may be a part): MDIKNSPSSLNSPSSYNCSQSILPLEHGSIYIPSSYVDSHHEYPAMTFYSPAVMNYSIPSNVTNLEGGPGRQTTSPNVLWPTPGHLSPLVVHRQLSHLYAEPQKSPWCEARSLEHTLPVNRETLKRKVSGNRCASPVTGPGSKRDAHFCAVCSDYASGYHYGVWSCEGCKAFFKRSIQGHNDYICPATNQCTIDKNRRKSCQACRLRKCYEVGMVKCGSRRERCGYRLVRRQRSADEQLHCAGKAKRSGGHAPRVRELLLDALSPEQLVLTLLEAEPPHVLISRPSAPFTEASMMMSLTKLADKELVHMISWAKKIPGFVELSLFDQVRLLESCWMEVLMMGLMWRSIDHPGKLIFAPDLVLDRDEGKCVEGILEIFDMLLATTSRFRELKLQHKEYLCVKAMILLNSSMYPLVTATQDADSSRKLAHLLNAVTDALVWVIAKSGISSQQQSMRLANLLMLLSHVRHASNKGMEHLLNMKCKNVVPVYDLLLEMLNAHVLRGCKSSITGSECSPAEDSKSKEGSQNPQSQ
# Chain of Estrogen receptor (Homo sapiens) (P03372 whole entry, looked up): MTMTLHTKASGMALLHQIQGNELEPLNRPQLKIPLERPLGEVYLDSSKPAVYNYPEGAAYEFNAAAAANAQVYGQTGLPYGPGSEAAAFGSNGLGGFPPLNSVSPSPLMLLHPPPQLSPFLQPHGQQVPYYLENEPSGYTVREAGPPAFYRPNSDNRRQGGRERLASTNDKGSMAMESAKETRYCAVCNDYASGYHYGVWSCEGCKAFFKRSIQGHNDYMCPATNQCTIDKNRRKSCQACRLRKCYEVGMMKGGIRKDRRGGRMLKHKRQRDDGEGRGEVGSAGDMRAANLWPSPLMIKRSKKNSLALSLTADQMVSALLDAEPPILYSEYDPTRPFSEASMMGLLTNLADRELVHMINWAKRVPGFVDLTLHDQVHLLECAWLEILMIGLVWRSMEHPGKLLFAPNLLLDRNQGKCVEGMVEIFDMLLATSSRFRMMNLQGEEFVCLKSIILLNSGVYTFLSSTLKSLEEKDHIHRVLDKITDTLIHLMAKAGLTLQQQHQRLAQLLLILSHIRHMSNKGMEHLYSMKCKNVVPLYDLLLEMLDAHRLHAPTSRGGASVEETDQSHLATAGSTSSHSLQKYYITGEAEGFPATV
SMILES,Potency [1],Potency [2],Potency [3],Potency [4],Potency [5],Potency [6],Potency [7],outcome [8],Potency [9],Potency [10]
C1CCN(CN2CCCCC2)CC1,inactive,inactive,inactive,inactive,inactive,inactive,inactive,inactive,–,–
CC1=C(C)C(=O)C(C(CCCCCC(=O)O)c2ccccc2)=C(C)C1=O (configuration not stated),inactive,inactive,inactive,–,inactive,inactive,inactive,–,–,–
O=C1c2ccccc2C(=O)c2c1ccc(O)c2O,inactive,inactive,7.5 µM (active),–,23.7 µM (active),inactive,–,inactive,inactive,–
O=C(N[C@@H](Cc1ccccc1)[C@@H](O)C(=O)N1C[C@@H](O)[C@@H](O)C1)c1cc2cc(Cl)ccc2[nH]1,inactive,inactive,inactive,–,inactive,inactive,inactive,inactive,–,–
COc1cccc([C@H](O)C2CCN(CCc3ccc(F)cc3)CC2)c1OC,inactive,54.5 µM (active),inactive,inactive,–,inactive,inactive,inactive,–,–
C[C@H](CN1CCCC1)C(=O)c1ccc(C(F)(F)F)cc1,inactive,inactive,inactive,inactive,inactive,inactive,–,inactive,–,–
O=C1c2ccccc2C(=O)C1c1ccc2ccccc2n1,0.121 µM (active),inactive,inactive,–,inactive,inactive,–,inactive,inactive,–
CC(=O)Nc1ccccc1O,inactive,inactive,inactive,inactive,inactive,inactive,–,inactive,–,–
Nc1ccccc1Nc1ccccc1,inactive,2.74 µM (active),inactive,–,inactive,inactive,–,–,inactive,–
O=C(O)c1c2ccccc2cc2ccccc12,inactive,inactive,inactive,inactive,–,inactive,inactive,inactive,inactive,–
CCC(=O)O[C@]1(C(=O)COC)[C@@H](C)C[C@H]2[C@@H]3CCC4=CC(=O)C=C[C@]4(C)C3(F)[C@@H](O)C[C@@]21C (some centres not stated),13.3 µM (active),inactive,inactive,–,inactive,inactive,–,inactive,inactive,0.006 µM (active)
CCCCCCCCNC,inactive,inactive,inactive,inactive,inactive,inactive,–,inactive,inactive,–
CC(C)CCCCCCCOC(=O)c1ccc(C(=O)OCCCCCCCC(C)C)c(C(=O)OCCCCCCCC(C)C)c1,inactive,4.78 µM (active),inactive,inactive,inactive,inactive,–,inactive,inactive,–
CCCCCCCCC(=O)OCC(C)OC(=O)CCCCCCCC (configuration not stated),inactive,inactive,inactive,inactive,inactive,inactive,–,–,–,–
C=C(C)C(=O)OCCCCCCCCCCOC(=O)C(=C)C,inactive,inactive,inactive,inactive,inactive,inactive,–,inactive,inactive,–
CCCCOc1ccc(N)cc1,inactive,inactive,inactive,inactive,inactive,inactive,–,inactive,inactive,–
C[Si](C)(C)O[Si](C)(C)O[Si](C)(C)C,inactive,inactive,inactive,inactive,inactive,inactive,–,inactive,–,–
CCCN(C1CCN(C(=O)C2CCNCC2)CC1)[C@@H]1CCc2ccc(OC)cc2C1,inactive,4.33 µM (active),inactive,inactive,–,–,–,inactive,–,inactive
CCC1=C(C)CN(C(=O)NCCc2ccc(S(=O)(=O)NC(=O)NC3CCC(C)CC3)cc2)C1=O (configuration not stated),inactive,inactive,inactive,–,inactive,inactive,inactive,–,–,inactive
O=C1c2ccccc2C(=O)C1c1ccc2cc(S(=O)(=O)O)cc(S(=O)(=O)O)c2n1,inactive,inactive,inactive,inactive,29.5 µM (active),inactive,inactive,–,–,–
CCCCCCCCCCCCSCCOCCO,inactive,inactive,inactive,–,inactive,inactive,inactive,inactive,inactive,–
C/C=C1\[C@H]2C=C(C)C[C@]1(N)c1ccc(=O)[nH]c1C2,inactive,inactive,inactive,inactive,inactive,inactive,–,inactive,–,–
Nc1ncnc2c1ncn2[C@@H]1O[C@H](CO)[C@@H](O)[C@H]1O,inactive,inactive,inactive,–,inactive,inactive,inactive,inactive,inactive,–
C=C[Si](OCC)(OCC)OCC,inactive,inactive,inactive,inactive,inactive,inactive,–,inactive,inactive,–
COc1ccc(CN(CCN(C)C)c2ncccn2)cc1,inactive,inactive,inactive,inactive,inactive,inactive,–,inactive,inactive,–
